# Shown are actives, neighbours in structure and some others; about 3.1% of the full set was active somewhere.
# BoNT-F LC inh = blocks Botulinum neurotoxin F light chain protease. inhibition, % at 10 µM. 360,000 tested, 0.22% active. Multiplex microsphere protease cleavage assay, flow cytometry; in the data active = inhibition above about 35%, passing the limit was not always enough; inconclusive = no clear call, values can overlap the other calls; also: plate controls were buffer without enzyme for full effect and enzyme alone for no effect
# Anthrax LF inh2 = blocks Bacillus anthracis lethal factor protease; P15917; multiplex microsphere protease cleavage assay, LF; inhibition, % at 10 µM; 360,000 tested, 0.12% active; AID 588501; also: plate controls were buffer without enzyme for full effect and enzyme alone for no effect
# Autofluor counter = flagged as autofluorescent in microsphere protease counterscreen. AID 624483. compound autofluorescence counterscreen, microsphere flow cytometry; stronger effect = higher value. 360,000 tested, 3.1% active. fluorescence intensity (no concentration beside the values); in the data active = fluorescence intensity above about 16000; inconclusive = no clear call, values can overlap the other calls
# BoNT-A LC inh2 = inhibitors of Botulinum neurotoxin A light chain protease; multiplex microsphere protease substrate cleavage, flow cytometry; 360,000 tested, 0.17% active; AID 588499; inhibition, % at 10 µM; also: plate controls were buffer without enzyme for full effect and enzyme alone for no effect
# PriA SSB inh = K. pneumoniae PriA-SSBct interaction inhibition; AlphaScreen SSBct-PriA binding, biotinylated peptide; inhibition, % at 33 µM; AID 1272365; 430,000 tested, 0.6% active; in the data active = inhibition mostly above about 37%, no sharp cut-off; inactive = mostly below about 20%;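 also: plate controls were negative control peptide for no effect and reference peptide for full effect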
# * hit, by the source's call; ? = inconclusive; . = not tested or not shown. Rule as the data show it, unless noted: active = inhibition above about 30%; inconclusive = no clear call, values can overlap the other calls; inactive = below that.
SMILES,BoNT-F LC inh,Anthrax LF inh2,Autofluor counter,BoNT-A LC inh2,PriA SSB inh
CC1CCCN(Cc2c(O)ccc3c(=O)c(-c4nc5ccccc5s4)c(N)oc23)C1 (stereo not given),-10,-4,25322*,?,8
Cc1nc(C)c(CC(=O)Nc2nc(-c3ccco3)cs2)s1,.,.,.,.,-4
Cc1ccccc1OCC(=O)NN=Cc1ccc(N(C)C)cc1,.,.,.,.,-11
N#C/C(=C/c1ccc(Sc2nc3ccccc3[nH]2)o1)c1cccc(Br)c1,-3,-1,2873,0,2
COC(=O)c1ccc(NC(=O)c2ccc(CN3CCOCC3)cc2)cc1,2,0,16430*,0,-13
COc1ccc(Cl)cc1S(=O)(=O)NCC[C@@H](CCO)c1ccccc1,.,.,.,.,-6
CC(=O)c1cccc(NC(=O)CSc2nnc(-c3ccc(S(=O)(=O)N4CCCC4)cc3)o2)c1,4,1,21749*,1,-9
CCCOc1ccc(N2CCN(C(=O)COc3ccccc3F)CC2)nn1,.,.,.,.,-11
O=S(=O)(c1ccc(Cl)s1)N1CCCC(c2nnc(-c3ccsc3)o2)C1 (stereo not given),.,.,.,.,-8
Cc1c(C(=O)N2CC(=O)Nc3ccc(F)cc3C2c2ccccc2)cccc1[N+](=O)[O-] (stereo not given),.,.,.,.,1
COc1cccc(-c2cc(C(=O)Nc3ccccc3SC)no2)c1,-1,1,16463*,?,-12
CCN(CC)c1ccc(/C=c2\sc3nnc(-c4ccccc4Cl)n3c2=O)cc1,125*,80*,9724,176*,.
O=S(=O)(Cc1ccccc1)NCCn1nc(C2CC2)cc1C1CC1,.,.,.,.,-5
O=C(Cn1[nH]c(=O)ccc1=O)Nc1nc(-c2ccccn2)cs1,.,.,.,.,97*
CC(C)NC(=O)C1(c2ccccc2)CCOCC1,0,-5,2499,1,-2
O=c1nc(NN=Cc2c[nH]c3ccccc23)cn[nH]1,.,.,.,.,0
O=C(O)c1cc(I)ccn1,.,.,.,.,67*
CNC(=O)/C(C#N)=C1/S[C@@H](Cc2ccc(OC)cc2)C(=O)N1c1cccc(C(F)(F)F)c1,.,.,.,.,-1
CC1=C(C#N)C(c2ccc(OCc3ccc(Cl)cc3)cc2)C2=C(CCCC2=O)N1 (stereo not given),.,.,.,.,-1
Clc1ccc(Cn2ccc(-c3ccc4c(c3)OCO4)n2)cc1Cl,-2,-1,23441*,0,-38
O=S(=O)(NC1CCCCCC1)c1cccc2cccnc12,-6,-8,16645*,-2,-18
COc1ccc(CCNc2oc(Cc3cccc4ccccc34)nc2C#N)cc1OC,2,-12,3533,-1,43*
CC(C)(C)c1ccc(NC(=O)c2ccc(Br)cc2)c([N+](=O)[O-])c1,.,.,.,.,41
CCCCCCCCCCOC(=O)c1csc2nnsc12,-3,-2,20631*,?,-19
FC(F)(F)c1cnc(/C=C/Nc2ccccc2Cl)c(Cl)c1,2,-1,22771*,2,-3
SMILES,BoNT-F LC inh,Anthrax LF inh2,Autofluor counter,BoNT-A LC inh2,PriA SSB inh
c1ccc(-c2nnc3sc(-c4ccncc4)nn23)cc1,-4,-2,9878,0,0
COc1cc(N2CCCC2)c(OC)cc1/C=C(/C#N)c1ccc(Br)cc1,-2,-1,20296*,1,3
COc1ccc(-c2cnc3ncnn3c2N)cc1,-4,0,2477,0,-11
COc1ccc(C(=O)Nn2c(SCC(=O)NCc3ccco3)nc3ccccc3c2=O)cc1,9,0,3156,0,3
Cc1ccc(-c2cc(C)nc3nc(N)nn23)cc1,3,1,16426*,0,-6
O=C(NCc1ccc2c(c1)OCO2)c1cccc([N+](=O)[O-])c1,2,0,2511,0,-13
CC1CCN(S(=O)(=O)c2cccc(S(=O)(=O)N3CCOCC3)c2)CC1,-2,-1,16191*,0,-12
CCC1Oc2ccccc2C(=O)N(CC(=O)c2ccc3c(c2)OCCO3)C1=O (stereo not given),-9,-2,4244,0,-11
Cc1nn(-c2ccccc2)c2c1C1(C(=O)N3c4c(cccc41)C(C)CC3(C)C)C(C#N)=C(N)O2 (stereo not given),0,-1,22394*,2,14
CCCCCOC(=O)c1ccccc1C(=O)O,-6,4,4752,-1,-6
CCCCn1c(=NC(=O)c2ccc3c(c2)OCO3)c(C#N)cc2c(=O)n3cccc(C)c3nc21,38*,49*,2551,63*,-11
O=C(C/C=C/c1ccc(F)c(F)c1)c1ccc(Br)cc1,.,.,.,.,-10
CCOC(=O)N1CCN(C(=O)CSc2nnc(CNC(=O)c3ccc(F)cc3)o2)CC1,.,.,.,.,-12
COC(=O)N1CCN(c2ccc(C(C)=O)cc2)CC1,9,-5,18481*,?,-9
O=c1c(SCc2cccc([N+](=O)[O-])c2)nccn1-c1ccc(F)cc1,.,.,.,.,40*
Fc1ccc(NC(=S)Nc2ccc3nccnc3c2)cc1,-5,-2,4286,0,45*
Fc1cccc(Cl)c1CN1CCC(c2nnc(-c3ccsc3)o2)CC1,.,.,.,.,-6
CCOC(=O)CSc1nnc(CNC(=O)c2ccc(OC)cc2OC)n1-c1ccc(OC)cc1,0,1,21152*,-1,-11
COc1cccc(CNC(=O)CCNC(=O)c2ccc(Br)o2)c1,-3,-1,5423,-2,-19
COc1ccc(CCNC(=O)NCC(c2ccsc2)N2CCN(C)CC2)cc1 (stereo not given),.,.,.,.,-9
CN(C)c1ccc(/C=C/c2cc[n+](C)cc2)cc1,-7,-8,16151*,-3,-1
COc1ccc(N2CCN(C(=O)CCCOc3cc(=O)n(C)c4ccccc34)CC2)cc1,-4,-4,23028*,-1,2
O=C(O)C1C2C=CC(C2)C1C(=O)NCCCn1ccnc1 (stereo not given),0,-2,22134*,0,4
CC(C)(C)Nc1nc(C(N)=O)nc(N2CCOCC2)n1,-5,-4,24325*,-2,-6
CCOC(=O)N1CCN(c2cc(=O)n(-c3ccc(OCC)cc3)c(=O)[nH]2)CC1,1,0,22900*,1,-8
SMILES,BoNT-F LC inh,Anthrax LF inh2,Autofluor counter,BoNT-A LC inh2,PriA SSB inh
CC/C(=N\NC(N)=O)c1c(O)[nH]c(=O)[nH]c1=O,?,-17,?,-1,.
CCc1c(O)nc(SCC(=O)Nc2ccc(OC)cc2)n(C2CCCCC2)c1=O,-4,-1,24511*,-3,-11
O=S(=O)(NCc1ccccc1-c1ccsc1)c1cnc[nH]1,.,.,.,.,-3
CN(C)S(=O)(=O)N1CCN(c2cccc(Cl)c2)CC1,3,-1,21047*,?,-12
c1ccc(-c2n[nH]c(-c3ccccn3)n2)cc1,1,-1,2114,-1,42*
Clc1cccc(Cl)c1C[n+]1cccc2ccccc21,?,9,5584,-4,-5
COc1cc(OC)cc(C(=O)N2CCN(Cc3cccc(F)c3)CC2)c1,?,-20,?,?,1
Cc1nc2nc(-c3cccnc3)[nH]n2c(=O)c1Cc1ccccc1,3,0,20663*,2,-8
C=CCn1c(COc2ccccc2-c2ccccc2)nnc1SCC(=O)NC(=O)NCc1ccco1,-6,-2,21241*,-4,10
O=c1c2cc(N3CCOCC3)ccc2[nH]c(=S)n1CC1CCCO1 (stereo not given),-10,-4,22212*,-9,-5
Cc1ccccc1-c1nnc(SCC(=O)Nc2ccc(Cl)cc2)n1N,1,-1,15729,2,1
COC(=O)C1CCN(C(=O)Cc2c(C)nc(SCc3ccccc3F)[nH]c2=O)CC1,.,.,.,.,-23
CCOC(=O)c1cn(CC)c2ccc(S(=O)(=O)N3CC(C)CC(C)C3)cc2c1=O (stereo not given),-1,1,16593*,-1,-12
CC(C)(C)c1csc(NC(=O)c2ccc(N3CCOCC3)c([N+](=O)[O-])c2)n1,.,.,.,.,39*
